# FMDV inh: blocks foot and mouth disease virus. AID 1159524. FMDV antiviral cell-based qHTS. 1.2% of 410,000 active. Potency, µM (highest dose often 57.9 µM), for the others: at the highest dose activity change, negative = inhibition, usual class: inhibitors; calls by dose curve; tested in HEK293T cells; note: read-out not given here; potency is the fitted concentration of half-maximal effect; nearly all actives have a fitted effect of over 45% in size
# HCMV antiviral: human cytomegalovirus inhibition | AID 1259415 | 4.5% of 410,000 active | activity change, negative = inhibition, % at 57.5 µM | HFF cells, HCMV-luciferase reporter, 72 h; stronger effect = lower value; in the data active = activity change below about -60%; inconclusive = no clear call, values can overlap the other calls; inactive = above about -39%
#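 Human foreskin fibroblasts infected with luciferase-reporter HCMV at MOI 1 PFU/cell, compounds at two doses. Luciferase measured 72 h post infection; normalized to buffer-only basal and Salinomycin (10uM) controls.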
# Lassa entry inh: blocks Lassa virus binding to or entry into cells; Lassa virus pseudotype entry inhibition, cell reporter; Potency, µM (highest dose often 37.9 µM), for the others: top-dose activity change, negative = inhibition, usual class: inhibitors; 1.2% of 300,000 active; AID 540256; calls by dose curve; tested in HEK293 cells; note: potency is the fitted concentration of half-maximal effect; nearly all actives have a fitted effect of over 50% in size
# HCV inhibitor: blocks hepatitis C virus | Potency, µM (series often up to 41.8 µM), for inactives: at the top dose activity change, negative = inhibition, hits mostly inhibitors | 3.4% of 340,000 active | Huh7.5.1 HCVcc-Cre infection, luciferase reporter, 44 h; active = well fitted inhibition curve with a large enough effect; inconclusive = small, poorly fitted or top-dose-only effect, or another doubt; inactive = no such curve, though single readings can be large or run the other way; note: potency is the fitted concentration of half-maximal effect
#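 Cells seeded at 1,000/well and cultured 4 h, then compounds added followed by HCVcc-Cre virus (~0.5 moi). After 44 h further culture, luciferase substrate was added, plates held 15 min at room temperature, and luminescence read for 15 sec.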
# Marburg entry inh: inhibitors of Marburg virus binding or cell entry; Potency, µM (doses to about 37.8 µM), inactives show at the highest dose activity change, negative = inhibition, usual class: inhibitors; 1.8% of 300,000 active; Marburg virus pseudotyped entry inhibition, cell reporter; AID 540276; calls by dose curve; tested in HEK293 cells; note: potency is the fitted concentration of half-maximal effect
# Active calls of the source: *; u = inconclusive; x = no result given; [ ] = dose if it differs, or a comment. Hits are enriched below; roughly 7.9% of the tested compounds scored in any of these assays. % is set by controls: 0 for no effect and ±100 for the full control effect.
SMILES,FMDV inh,HCMV antiviral,Lassa entry inh,HCV inhibitor,Marburg entry inh
Cc1ccc(CNCc2cc3c(C(C)(C)C)nn(-c4ccccc4)c3[nH]c2=O)cc1,x,u,u,10µM*,u
Clc1ccc2c(N3CCNCC3)ccnc2c1,1%,-109*,28%,0%,8%[46.1 µM]
Cc1sc2cc3c(c(C(=O)c4ccccc4)[n+]2c1C)-c1cccc2cccc-3c12,14µM*,-100*,u,10µM*,4.5µM*
O=C(C1CCN(S(=O)(=O)c2ccc3ccccc3c2)CC1)N1CCN(c2ncccn2)CC1,28µM*,-32,u,u,u
Cc1ccc(-n2nc3ccc(NC(=S)NC(=O)/C=C/c4ccco4)cc3n2)cc1,9%,-68*,u,2%,25%
Cc1ccccc1NC(=O)c1ccc(F)c(S(=O)(=O)N(C)C2CCCCC2)c1,u,-94*,u,x,x
CCN(CC)c1ccc(C=Nc2cc(C)ccc2C)c(O)c1,0%,50,26%,-23%,20%
CCC(C)NC(=O)c1ccc(Cn2c(=O)c3cccn3c3cccnc32)cc1 (stereo not given),-3%,3,-9%[46.1 µM],x,x
Cc1cc(C2=NNC(=NC3CCCCC3)SC2)c(C)n1-c1c(C)n(C)n(-c2ccccc2)c1=O,-1%,-22,3%,-27%,-41%
CC(C)CN=c1cc(-c2ccccc2)oc2ccc(Cl)cc12,11%,20,u,u,18µM*
CCOC(=O)SC1=N/C(=C\c2ccc(N(C)C)cc2)C(=O)S1,11%,54,u,5%,-1%
COc1ccc(C(CNC(=O)c2cc(F)c(F)c(F)c2F)N2CCOCC2)cc1 (stereo not given),-10%,15,u,u,4%[46.1 µM]
CCCC(C)NC(=O)C1CCN(S(=O)(=O)c2ccccc2)CC1 (stereo not given),-13%,29,-5%,2%,7%
COc1cc(CNCc2ccncc2)cc(Br)c1OCc1ccccc1F,32µM*,-90*,u,u,u
CCOc1ccc(NC(=O)CC(=O)Nc2ccc(OCC)cc2)cc1,17%,u,x,6%,x
CC(O)CNCCCOc1ccc(Cl)cc1C(C)(C)C (stereo not given),-20%,1,-15%,11µM*,u
O=C(O)c1ccc(-n2cc(-c3cc4ccccc4oc3=O)[nH]c2=S)cc1,15%,-64*,x,-21%,-3%[46.1 µM]
CCOC(=O)c1cccc(NS(=O)(=O)c2ccc(-c3cnc(C4CC4)o3)cc2)c1,-1%,13,-24%[46.1 µM],x,x
O=C(Cn1c(CO)nc2ccccc21)NCc1ccc2c(c1)OCO2,-9%,-18,14%,u,8%[46.1 µM]
c1ccc2oc(C3=NNC(=NC4CC4)SC3)cc2c1,-54%,u,7.3µM*,13%,1.8µM*
CC(C)Sc1nc2c(c(=O)[nH]c(=O)n2C)n1Cc1ccc(Cl)cc1,-19%,8,u,u,-22%
CCN(CC)c1ccc(/C=N/c2sc3c(c2C#N)C2CCN3CC2)c(O)c1,-3%,x,-26%,4.5µM*,14%
CN(C)c1ccc(/C=C/c2cccc[n+]2[O-])cc1,5%,135,u,11%,-19%[46.1 µM]
COc1ccc(CN2CCC3(CC2)c2ccccc2[C@@H](NC(=O)c2ccsc2)[C@@H]3OC)cc1O,2%,x,x,x,x
CN1/C(=C\C(=O)c2cccnc2)C(C)(C)c2ccccc21,18%,-2,0%,8%,7%
COc1ccccc1CCNC(=O)C(=O)NCC(c1ccco1)S(=O)(=O)c1ccc(F)cc1 (stereo not given),-17%,-15,-10%[46.1 µM],x,x
Cc1cc(-c2ccc(N=Nc3c(S(=O)(=O)O)cc4cc(S(=O)(=O)O)cc(N)c4c3O)c(C)c2)ccc1N=Nc1c(S(=O)(=O)O)cc2cc(S(=O)(=O)O)cc(N)c2c1O,x,x,u,u,16µM*
CCOC(=O)c1cc2c(=Cc3ccc(N(C)C)cc3)c3ccccc3n2[n+]1C,18µM*,-88*,11µM*,u,u
Cc1cc(O)c2c3c(c(=O)oc2c1)CCC(C)C3 (stereo not given),-2%,u,x,8.9µM*,x
CCN(CC)C(=O)Oc1ccnc2cc(Cl)ccc12,-10%,0,u,-11%,-6%[46.1 µM]

# Compound activity as filed in PubChem BioAssay.
